Records with an inconclusive call do not appear. Activity calls are given as the source filed them. Calls come from the whole dose curve; as a rule, active = well fitted curve in the direction sought with a large enough effect; inconclusive = small, poorly fitted or top-dose-only effect, or another doubt; inactive = no such curve, though single readings can be large; an effect the other way counts as inactive or inconclusive.
What was measured:
[1] = MCF7 Cancer Cell Toxicity qHTS against the NCATS CANVASS Library (AID 1347369); conditions: MCF7 viability, ATP luminescence (CellTiter-Glo), 72 h; series mostly up to 46 µM
Procedure, shortened: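 Luminescent ATP signal (CellTiterGlo) served as the cytotoxicity read-out after MCF7 breast cancer cells had been incubated 72 hr at 37C with natural products in an 11-point titration.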

[2] = qHTS for ATAD5 Antagonist screened against the NCATS CANVASS Library (AID 1347370); conditions: HEK293T-ATAD5-luc, 5-FUrd stimulated, luminescence, 16 h; series mostly up to 46.1 µM;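 note: HEK293T cells carrying an ATAD5 luciferase reporter co-treated with 10 µM 5-fluorouridine; nearly all actives have a fitted effect of over 65% in size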
Procedure, shortened: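 HEK293T cells with a stably integrated ATAD5-controlled luciferase reporter were exposed to compounds (11-pt) alongside 10 uM 5-fluorouridine as ATAD5 stabilizer for 16hr at 37C. Viability was read by CellTiter-Fluor fluorescence, then ATAD5 by luminescence.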

[3] = J3T Cancer Cell Toxicity qHTS against the NCATS CANVASS Library (AID 1347371); conditions: J3T dog glioma viability, ATP luminescence, 72 h; series mostly up to 46.1 µM;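 note: J3T is a canine glioma cancer cell line seeded at 500 cells per well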
Procedure, shortened: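 Viability of the J3T glioma line from dog is scored by ATP luminescence after a 72 hr incubation with natural products.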

[4] = biological target: Nuclear receptor subfamily 1 group I member 3 (Homo sapiens) (UniProt Q14994); assay: qHTS for Constitutive Androstane Receptor (CAR) Antagonist screened against the NCATS CANVASS Library (AID 1347372); conditions: HepG2-hCAR-CYP2B6 luciferase, CITCO-stimulated antagonist mode; series mostly up to 46.1 µM;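 note: cells stimulated with 50 nM CITCO agonist so inhibition reflects antagonism; luciferase from CYP2B6 promoter reporter driven by hCAR in HepG2 cells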
Chain of Nuclear receptor subfamily 1 group I member 3 (Homo sapiens) (Q14994 whole entry, looked up): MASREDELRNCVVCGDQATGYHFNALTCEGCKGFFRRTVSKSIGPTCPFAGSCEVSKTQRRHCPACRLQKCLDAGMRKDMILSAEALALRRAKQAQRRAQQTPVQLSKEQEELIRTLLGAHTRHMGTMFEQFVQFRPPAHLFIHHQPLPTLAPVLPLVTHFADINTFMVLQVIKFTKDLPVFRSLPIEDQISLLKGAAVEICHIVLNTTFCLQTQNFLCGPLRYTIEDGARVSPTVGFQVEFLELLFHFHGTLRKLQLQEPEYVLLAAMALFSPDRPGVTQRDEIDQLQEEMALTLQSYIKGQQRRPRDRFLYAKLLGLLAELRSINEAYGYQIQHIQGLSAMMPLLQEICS
Description: Natural products and their derivatives continue to be wellsprings of nascent therapeutic potential. However, many laboratories have limited resources for biological evaluation, leaving their previously isolated or synthesized compounds largely or completely untested. To address this issue, the Canvass library of natural products was assembled (https://tripod.nih.gov/canvass), in collaboration with academic and industry researchers, for quantitative high-throughput screening (qHTS) across a diverse set of cell-based and biochemical assays. […] The library was formatted into 1536-well plates and evaluated in 50 qHTS (in an 11-pnt concentration series) bioassays with broad scope of disease-relevant mechanisms. The resulting data set from 50 different assays was then systematically analyzed to identify overall trends and specific natural products with interesting biological activities. […]
Material: A double-stable (hCAR and CYP2B6-2.2kb) transfected cell line, derived from human hepatoma (HepG2) cells, was utilized for the duration of the quantitative high-throughput screens. […] A first readout of fluorescence signal was acquired via the ViewLux (PerkinElmer) plate reader using a FITC dichroic mirror, excitation 405/10 nm filter, and emission 540/25 nm filter; and using 65 light energy, 1 second exposure, and 2x binning settings. […]

[5] = biological target: Nuclear receptor subfamily 1 group I member 3 (Homo sapiens) (UniProt Q14994); assay: qHTS for Constitutive Androstane Receptor (CAR) Agonist screened against the NCATS CANVASS Library (AID 1347373); conditions: HepG2-hCAR-CYP2B6 luciferase reporter, ONE-Glo luminescence; series mostly up to 46.1 µM;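 note: every well also contained 1.5 µM PK11195 alongside the test compound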
Procedure, shortened: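 CAR agonism is scored as CYP2B6-promoter luciferase induction in a double-stable transfected HepG2 line, where 1.5uM PK11195 is included in each well. Compounds were tested over a 24hr exposure.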

[6] = qHTS for Hypoxia signaling pathway (HIF-1) antagonists against the NCATS CANVASS Library (AID 1347374); conditions: HRE-bla ME-180 cells, HIF-1 beta-lactamase reporter, CoCl2; series mostly up to 38.3 µM;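 note: HRE-bla ME-180 cells stimulated with cobalt chloride to stabilize HIF-1alpha; nearly all actives have a fitted effect of over 60% in size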
Description: Natural products and their derivatives continue to be wellsprings of nascent therapeutic potential. However, many laboratories have limited resources for biological evaluation, leaving their previously isolated or synthesized compounds largely or completely untested. To address this issue, the Canvass library of natural products was assembled (https://tripod.nih.gov/canvass), in collaboration with academic and industry researchers, for quantitative high-throughput screening (qHTS) across a diverse set of cell-based and biochemical assays. […] We collected pure natural products to circumvent deconvolution and structure elucidation due to time and resource limitations. The library was formatted into 1536-well plates and evaluated in 50 qHTS (in an 11-pnt concentration series) bioassays with broad scope of disease-relevant mechanisms. The resulting data set from 50 different assays was then systematically analyzed to identify overall trends and specific natural products with interesting biological activities. […] The compounds were also tested for auto fluorescence that may interfere with the biological target readout resulting in potential false positives and/or negatives. […]
HIF-1 antagonist assay protocol: 1. […] The fluorescence intensity was obtained using the EnVision (PerkinElmer, Shelton, CT) plate reader using a 405 nm excitation, and 460 and 530 nm emission filters. […]

[7] = qHTS for Hypoxia signaling pathway (HIF-1) agonists against the NCATS CANVASS Library (AID 1347375); conditions: HRE-bla ME-180 cells, HIF-1 beta-lactamase reporter, 17 h; series mostly up to 38.3 µM
Description: Natural products and their derivatives continue to be wellsprings of nascent therapeutic potential. However, many laboratories have limited resources for biological evaluation, leaving their previously isolated or synthesized compounds largely or completely untested. To address this issue, the Canvass library of natural products was assembled (https://tripod.nih.gov/canvass), in collaboration with academic and industry researchers, for quantitative high-throughput screening (qHTS) across a diverse set of cell-based and biochemical assays. The pure (>85% purity by liquid chromatography/mass spectrometry [LC/MS]) Canvass library of 346 natural products were submitted by 45 academic laboratories and companies around the world. We collected pure natural products to circumvent deconvolution and structure elucidation due to time and resource limitations. The library was formatted into 1536-well plates and evaluated in 50 qHTS (in an 11-pnt concentration series) bioassays with broad scope of disease-relevant mechanisms. The resulting data set from 50 different assays was then systematically analyzed to identify overall trends and specific natural products with interesting biological activities. […] The compounds were also tested for auto fluorescence that may interfere with the biological target readout resulting in potential false positives and/or negatives. […]

[8] = 10-beta competent E. coli microbial cell viability qHTS against the NCATS CANVASS Library (AID 1347376); conditions: E. coli 10-beta viability, BacTiter-Glo ATP luminescence, overnight; series mostly up to 46.1 µM
Procedure, shortened: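 Cytotoxicity toward competent E. coli is scored from cellular ATP content via BacTiter-Glo luminescence following overnight compound exposure at 37C, 5% CO2.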

[9] = DH5-alpha competent E. coli microbial cell viability qHTS against the NCATS CANVASS Library (AID 1347377); conditions: BacTiter-Glo ATP luminescence, overnight; series mostly up to 46.1 µM
Procedure, shortened: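 Cell viability of competent DH5-alpha E. coli is scored from ATP content by luminescence. Cells sit overnight at 37C with compound across an 11-point concentration series.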

[10] = qHTS for H2AX Agonists against the NCATS CANVASS Library (AID 1347378); conditions: CHO-K1 H2AX phosphorylation, HTRF TR-FRET, 3 h; series mostly up to 76.9 µM
Procedure, shortened: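 TR-FRET readout (ex 320 nm, em 665/620 nm ratio) of phospho-H2AX (S139) in CHO-K1 lysates. Cells treated 3 hr at 37C with compound titration, 0.76% DMSO; lysis 30 min, antibody detection 24 hr at RT.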

Measured: outcome

NCCc1c[nH]c2ccc(O)cc12
inactive: all assays above

NCCc1c[nH]c2ccccc12
inactive: all assays above

Reference: PubChem BioAssay (NCATS)
